Experimental data as given in PubChem BioAssay (NCATS).
Records with an inconclusive call do not appear. A call without a number means that no potency is given here. Activity calls are given as the source filed them. The call rests on the fitted dose curve; in most records, active means well fitted curve in the direction sought with a large enough effect; inconclusive means small, poorly fitted or top-dose-only effect, or another doubt; inactive means no such curve, though single readings can be large; an effect the other way counts as inactive or inconclusive.

Assay: Cell Viability - LYMP1-003 - Assay at 40 hr (AID 964); further: nearly all actives have a fitted effect of over 60% in size
Conditions: LYMP1-003 lymphoblastoid viability; series mostly up to 92.2 µM
In short: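 Human lymphoblastoid LYMP1-003 cells, 2500/well in complete medium, rested 5 hr at 37 C, then exposed to compounds for 40 hr at 37 C. Viability read as intracellular ATP by CellTiter-Glo luminescence; AC50 from Hill fits of concentration-response data.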
In the case of CC(=O)CC(C)C, the Potency is reported as “inactive”.
In the case of CCCCC(CC)CO (stereo unspecified), the Potency is reported as “inactive”.
For CCCCC(=O)N(C)C, the Potency was “inactive”.
In the case of O=CNc1ccccc1, the Potency is reported as “inactive”.
In the case of C=CCCCCCCC=C, the Potency is reported as “inactive”.
With CCCCCCC=O the Potency was “inactive”.
With CCCCC(CC)COCC1CO1 (stereo unspecified) the Potency was “inactive”.
With Cc1cc(C)cc(N)c1 the Potency was “inactive”.
With C=CCOC(=O)COCCC(C)C the Potency was “inactive”.
For O=C(O)CNC(=O)c1ccc(CO)o1, the Potency was “inactive”.
For C=C(C)C(N)=O, the Potency was “inactive”.
With CCN(Cc1ccccc1)c1ccccc1 the Potency was “inactive”.
For O=C(O)c1cccc(Cl)c1Cl, the Potency was “inactive”.
With O=C(O)CNC(=O)c1ccc([N+](=O)[O-])cc1 the Potency was “inactive”.
For Nc1c(Cl)cc(Cl)cc1Cl, the Potency was “inactive”.
For C=CCCCC, the Potency was “inactive”.
For NC(=O)c1cccc([N+](=O)[O-])c1, the Potency was “inactive”.
For C=C(C)OC(C)=O, the Potency was “inactive”.
In the case of CC(C)Cc1nccs1, the Potency is reported as “inactive”.
In the case of CC(C)c1ccccc1, the Potency is reported as “inactive”.
For CCOCCOCC, the Potency was “inactive”.
With CCC1CO1 (stereo unspecified) the Potency was “inactive”.
In the case of NC(=O)CCCCC(N)=O, the Potency is reported as “inactive”.
For CCOC(C)(C)C, the Potency was “inactive”.
In the case of CC(N)CN (stereo unspecified), the Potency is reported as “inactive”.
In the case of Cc1ccc(C(C)(C)C)cc1, the Potency is reported as “inactive”.
In the case of Cc1ccc(C#N)cc1, the Potency is reported as “inactive”.
In the case of Cc1ccc(C)cc1, the Potency is reported as “inactive”.
For CCc1ccccc1, the Potency was “inactive”.
In the case of CCCCC(C=O)CC (stereo unspecified), the Potency is reported as “inactive”.
In the case of CC(C)=C1CCC(C)CC1=O (stereo unspecified), the Potency is reported as “inactive”.
In the case of Cc1ccc(C)c([N+](=O)[O-])c1, the Potency is reported as “inactive”.

Assay: Cell Viability - LYMP2-003 (AID 965);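 further: cells exposed to compounds for 24 h before reading; nearly all actives have a fitted effect of over 50% in size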
Conditions: LYMP2-003 lymphoblastoid cell viability; series mostly up to 92.2 µM
In short: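 Human lymphoblastoid LYMP2-003 cells, 2500/well, exposed to compounds for 24 h at 37 C in complete medium. Viability read as intracellular ATP by CellTiter-Glo luminescence; AC50 from Hill-equation fits of qHTS concentration-response data.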
For Nc1nc(CC(=O)O)cs1, the Potency was “inactive”.
With CC(=O)CC(C)C the Potency was “inactive”.
In the case of CCCCC(CC)CO (stereo unspecified), the Potency is reported as “inactive”.
For CCCCC(=O)N(C)C, the Potency was “inactive”.
In the case of O=CNc1ccccc1, the Potency is reported as “inactive”.
With Clc1ccc(Cl)c(Cl)c1Cl the Potency was “inactive”.
In the case of C=CCCCCCCC=C, the Potency is reported as “inactive”.
In the case of CCCCCCC=O, the Potency is reported as “inactive”.
With CCCCC(CC)COCC1CO1 (stereo unspecified) the Potency was “inactive”.
In the case of Cc1cc(C)cc(N)c1, the Potency is reported as “inactive”.
For C=CCOC(=O)COCCC(C)C, the Potency was “inactive”.
For O=C(O)CNC(=O)c1ccc(CO)o1, the Potency was “inactive”.
For C=C(C)C(N)=O, the Potency was “inactive”.
For CCN(Cc1ccccc1)c1ccccc1, the Potency was “inactive”.
With O=C(O)c1cccc(Cl)c1Cl the Potency was “inactive”.
With CC(=O)c1cccc([N+](=O)[O-])c1 the Potency was “inactive”.
In the case of O=C(O)CNC(=O)c1ccc([N+](=O)[O-])cc1, the Potency is reported as “inactive”.
For Nc1c(Cl)cc(Cl)cc1Cl, the Potency was “inactive”.
For C=CCCCC, the Potency was “inactive”.
With NC(=O)c1cccc([N+](=O)[O-])c1 the Potency was “inactive”.
For C=C(C)OC(C)=O, the Potency was “inactive”.
In the case of CC(C)Cc1nccs1, the Potency is reported as “inactive”.
In the case of CC(C)c1ccccc1, the Potency is reported as “inactive”.
In the case of CCOCCOCC, the Potency is reported as “inactive”.
In the case of CCC1CO1 (stereo unspecified), the Potency is reported as “inactive”.
For NC(=O)CCCCC(N)=O, the Potency was “inactive”.
With CCOC(C)(C)C the Potency was “inactive”.
With CC(N)CN (stereo unspecified) the Potency was “inactive”.
With Cc1ccc(C(C)(C)C)cc1 the Potency was “inactive”.
In the case of Cc1ccc(C#N)cc1, the Potency is reported as “inactive”.
In the case of Cc1ccc(C)cc1, the Potency is reported as “inactive”.
With CN(C)CCCCl the Potency was “inactive”.
For CC(=O)c1nccs1, the Potency was “inactive”.
With CCc1ccccc1 the Potency was “inactive”.
For CCCCC(C=O)CC (stereo unspecified), the Potency was “inactive”.
With CC(C)=C1CCC(C)CC1=O (stereo unspecified) the Potency was “inactive”.
In the case of CCCCCCCCC, the Potency is reported as “inactive”.
For C=CCCCCCC, the Potency was “inactive”.
With Cc1ccc(C)c([N+](=O)[O-])c1 the Potency was “inactive”.
